Test results taken from PubChem BioAssay (EPA / NIEHS).
The source made the active and inactive calls. The calls were made as follows: active = hit-call score of the fitted dose curve at least 0.9, where 1 is the maximum; inactive = score below 0.9.

Key:
[1] = molecular target: Bile acid receptor (Homo sapiens) (UniProt Q96RI1); test: ATG_IR1_CIS: Attagene CIS-FACTORIAL HepG2 Assay for human Nuclear Receptor Subfamily 1 Group H Member 4 (NR1H4), IR1 submotif (AID 2282946); details: IR1 reporter transcription, actives raise or lower the signal
Summary of the method: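 Readout: reporter transcript levels by RT-PCR with fluorescent capillary electrophoresis, from HepG2 cells transiently transfected with multiplexed cis-regulated reporters and dosed 24 h. Gain- or loss-of-signal fitted versus DMSO negative control.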

[2] = ATG_GRE_CIS: Attagene CIS-FACTORIAL HepG2 Assay for human Glucocorticoid Response Elements (GRE) (AID 2282947); details: HepG2 GRE cis-reporter, Attagene multiplex mRNA; actives raise or lower the signal
Summary of the method: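 Cells (HepG2) bearing transfected cis-promoter reporter transcription units were treated with chemical for 24 hours. Reporter mRNA was measured via RT-PCR with capillary electrophoresis, and activity was fitted in both directions relative to DMSO.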

[3] = ATG_ISRE_CIS: Attagene CIS-FACTORIAL HepG2 Assay for human Interferon Regulatory Factor 1 (IRF1) binding to an Interferon-Stimulated Response Element (ISRE) (AID 2282948); details: HepG2 ISRE cis-reporter (Attagene), mRNA transcription readout; actives raise or lower the signal
Summary of the method: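 Signal reflects induction or loss of ISRE-linked reporter mRNA in transiently transfected HepG2 cells after a 24 h treatment, detected by fluorescent RT-PCR fragments on capillary electrophoresis and normalised to DMSO.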

[4] = ATG_M_32_CIS: Attagene CIS-FACTORIAL HepG2 Assay for M32 Transcription Factor (Internal Marker) (AID 2282949); details: HepG2 Attagene cis-factorial M32 reporter, mRNA; actives raise or lower the signal;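 also: background control marker of the multiplexed CIS panel rather than a real target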
Summary of the method: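 HepG2 transfectants (cis-regulated reporter transcription units) dosed 24 h. Reporter mRNA by RT-PCR plus CE, analysed as gain or loss relative to DMSO.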

[5] = molecular target: Hypoxia-inducible factor 1-alpha (Homo sapiens) (UniProt Q16665); test: ATG_HIF1a_CIS: Attagene CIS-FACTORIAL HepG2 Assay for human Hypoxia Inducible Factor 1 (HIF1A) (AID 2282951); details: HepG2 Attagene cis-factorial HIF1a reporter transcription; actives raise or lower the signal
Summary of the method: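 Endogenous-TF cis reporter readout, human HepG2 cells, 24 h incubation; mRNA detected via RT-PCR and capillary electrophoresis fluorescence; DMSO-normalised bidirectional fitting.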

[6] = molecular target: Hepatocyte nuclear factor 6 (Homo sapiens) (UniProt Q9UBC0); test: ATG_HNF6_CIS: Attagene CIS-FACTORIAL HepG2 Assay for human Hepatocyte Nuclear Factor 6 (HNF6) (AID 2282952); details: HepG2 Attagene cis-factorial HNF6 reporter transcription; actives raise or lower the signal
Summary of the method: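 Readout: fluorescent reporter-transcript fragments resolved by capillary electrophoresis after RT-PCR, reflecting endogenous factor activity in transfected HepG2. Exposure 24 h. Gain or loss of signal fitted bidirectionally against DMSO.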

[7] = molecular target: Heat shock factor protein 1 (Homo sapiens) (UniProt Q00613); test: ATG_HSE_CIS: Attagene CIS-FACTORIAL HepG2 Assay for human Heat Shock Transcription Factor 1 (HSE) (AID 2282953); details: HepG2 HSE cis-reporter, Attagene RNA transcription; actives raise or lower the signal
Summary of the method: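 Liver-derived HepG2 cells carry transiently introduced multiple reporter units governed by cis promoters. Reporter RNA measured 24 h post-dose through reverse transcription, PCR amplification, fluorescent labelling and capillary electrophoresis, normalised to DMSO.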

[8] = ATG_MRE_CIS: Attagene CIS-FACTORIAL HepG2 Assay for human Metal Responsive Element (MRE) (AID 2282954); details: HepG2 MRE cis-reporter transcription, Attagene multiplex; actives raise or lower the signal
Summary of the method: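 Cells were transfected with cis-promoter reporter transcription units, then dosed for 24 h. RNA was reverse-transcribed, amplified, fluorescently labelled and resolved by capillary electrophoresis, and activity was fitted in both directions relative to DMSO.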

[9] = ATG_PBREM_CIS: Attagene CIS-FACTORIAL HepG2 Assay for human Phenobarbital-responsive Enhancer Module (PBREM) (AID 2282955); details: HepG2 PBREM cis-reporter, Attagene multiplexed transcription; actives raise or lower the signal
Summary of the method: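 Readout: reporter mRNA, fluorescent RT-PCR fragments separated by capillary electrophoresis. System: HepG2 transiently transfected with cis-regulated reporter units. Exposure: 24 h. Analysis: bidirectional, DMSO baseline.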

[10] = molecular target: Paired box protein Pax-6 (Homo sapiens) (UniProt P26367); test: ATG_Pax6_CIS: Attagene CIS-FACTORIAL HepG2 Assay for human Paired Box 6 (PAX6) (AID 2282956); details: HepG2 CIS-FACTORIAL PAX6 reporter transcription, RNA readout; actives raise or lower the signal
Summary of the method: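 Values derive from bidirectional curve fitting of reporter mRNA signal relative to DMSO. HepG2 cells bearing transfected cis-regulated MRTUs were exposed for 24 h; transcripts were read by RT-PCR and capillary electrophoresis.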

[11] = ATG_PXRE_CIS: Attagene CIS-FACTORIAL HepG2 Assay for human Pregnane X Receptor Element (PXRE) (AID 2282957); details: HepG2 Attagene CIS-FACTORIAL PXRE reporter, mRNA; actives raise or lower the signal
Summary of the method: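 Read-out: fluorescence of reporter-specific RT-PCR products resolved by capillary electrophoresis, fitted bidirectionally relative to DMSO. Human HepG2 liver cells carried transfected cis-promoter reporter units and were exposed to chemicals for 24 h.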

[12] = ATG_PPRE_CIS: Attagene CIS-FACTORIAL HepG2 Assay for human Peroxisome Proliferator-activated Response Element (PPRE) (AID 2282958); details: HepG2 PPRE cis-element reporter, Attagene transcription factor profiling; actives raise or lower the signal
Summary of the method: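 After human HepG2 hepatoma cells were transiently transfected with cis-promoter reporter constructs, they were exposed to test chemicals for 24 hours. Reporter RNA was then reverse-transcribed, PCR-amplified, FAM-labeled, HpaI-digested and quantified by capillary electrophoresis.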

[13] = ATG_RORE_CIS: Attagene CIS-FACTORIAL HepG2 Assay for human RAR-related Orphan Receptor Element (RORE) (AID 2282959); details: HepG2 Attagene cis-factorial RORE reporter, mRNA; actives raise or lower the signal
Summary of the method: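 Measured here: transcript induction of a cis-regulated reporter in HepG2 cells transiently transfected via FuGene 6. After 24 h, RNA was processed by RT-PCR and fluorescent capillary electrophoresis; DMSO defined baseline activity.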

[14] = molecular target: Transcription factor Sp1 (Homo sapiens) (UniProt P08047); test: ATG_Sp1_CIS: Attagene CIS-FACTORIAL HepG2 Assay for human Specificity Protein 1 (Sp1) (AID 2282961); details: HepG2 Sp1 cis-reporter transcription, actives raise or lower the signal
Summary of the method: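 After transient transfection of HepG2 cells with cis-promoter reporter units and 24 h chemical treatment, reporter transcripts were quantified by RT-PCR and capillary electrophoresis fluorescence. Gain- and loss-of-signal fitted against DMSO.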

[15] = ATG_SREBP_CIS: Attagene CIS-FACTORIAL HepG2 Assay for human Sterol Regulatory Element Binding (SREBP) (AID 2282962); details: HepG2 Attagene cis-factorial SREBP reporter, mRNA; actives raise or lower the signal
Summary of the method: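 Values derive from bidirectional curve fitting with DMSO as baseline. The underlying measurement is reporter mRNA from cis-element-regulated units in transiently transfected HepG2, quantified by RT-PCR and capillary electrophoresis after 24 h exposure.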

[16] = molecular target: Signal transducer and activator of transcription 3 (Homo sapiens) (UniProt P40763); test: ATG_STAT3_CIS: Attagene CIS-FACTORIAL HepG2 Assay for human Signal Transducer and Activator of Transcription 3 (STAT3) (AID 2282963); details: HepG2, Attagene cis-factorial STAT3 reporter transcription; actives raise or lower the signal
Summary of the method: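 HepG2, MRTU-transfected, 24 h dosing. RNA → RT → PCR → FAM label → HpaI → CE. Bidirectional fit vs DMSO.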

[17] = ATG_TA_CIS: Attagene CIS-FACTORIAL HepG2 Assay for human TA Basal Promoter (AID 2282964); details: HepG2 Attagene CIS-factorial TA basal promoter reporter; actives raise or lower the signal
Summary of the method: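 Background internal-marker endpoint from a 52-component HepG2 cis-reporter panel. Cells treated 24 h; reporter transcripts quantified via RT-PCR and CE fluorescence against DMSO baseline.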

[18] = ATG_TCF_b_cat_CIS: Attagene CIS-FACTORIAL HepG2 Assay for human T-Cell-Factor with beta-catenin (TCF/b-cat) (AID 2282965); details: HepG2 TCF/beta-catenin cis-reporter transcription, actives raise or lower the signal
Summary of the method: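 In this cis-format system, transfected HepG2 cells report endogenous transcription factor activity. Readout after 24 h exposure is reporter transcript abundance from RT-PCR and capillary electrophoresis, analysed for gain or loss of signal versus DMSO.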

[19] = ATG_Sox_CIS: Attagene CIS-FACTORIAL HepG2 Assay for human SRY-box transcription factor (SOX) (AID 2282960); details: HepG2 Attagene cis-factorial SOX reporter, mRNA; actives raise or lower the signal
Summary of the method: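 Using transiently transfected HepG2 cells, reporter transcription driven by cis elements was assessed 24 h after dosing. Signal was fluorescence of capillary-separated RT-PCR products, with DMSO defining baseline activity.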

[20] = ATG_M_06_CIS: Attagene CIS-FACTORIAL HepG2 Assay for M06 Transcription Factor (Internal Marker) (AID 2282950); details: HepG2 Attagene CIS-FACTORIAL M06 internal marker reporter; actives raise or lower the signal
Summary of the method: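 Cells (HepG2, transiently carrying cis-driven reporter units) receive chemical for 24 h before RNA isolation. Reporter cDNA is PCR-amplified, FAM-labelled by primer extension, HpaI-digested and sized on a capillary analyser.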

Measured: AC50

Sequence of Bile acid receptor (Homo sapiens) (Q96RI1 whole entry, looked up): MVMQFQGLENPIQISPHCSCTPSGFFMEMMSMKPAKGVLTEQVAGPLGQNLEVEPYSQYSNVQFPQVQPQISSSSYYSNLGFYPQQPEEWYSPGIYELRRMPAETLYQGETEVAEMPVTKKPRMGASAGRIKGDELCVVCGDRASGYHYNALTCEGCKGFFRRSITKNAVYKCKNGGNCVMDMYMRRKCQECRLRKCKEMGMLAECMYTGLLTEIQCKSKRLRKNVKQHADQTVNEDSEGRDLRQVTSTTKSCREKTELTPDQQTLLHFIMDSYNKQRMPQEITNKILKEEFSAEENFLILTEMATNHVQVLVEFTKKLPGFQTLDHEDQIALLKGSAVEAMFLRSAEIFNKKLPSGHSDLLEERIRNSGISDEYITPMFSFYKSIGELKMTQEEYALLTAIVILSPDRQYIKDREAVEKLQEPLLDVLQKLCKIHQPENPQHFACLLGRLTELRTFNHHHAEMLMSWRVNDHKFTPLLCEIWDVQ
Sequence of Paired box protein Pax-6 (Homo sapiens) (P26367 whole entry, looked up): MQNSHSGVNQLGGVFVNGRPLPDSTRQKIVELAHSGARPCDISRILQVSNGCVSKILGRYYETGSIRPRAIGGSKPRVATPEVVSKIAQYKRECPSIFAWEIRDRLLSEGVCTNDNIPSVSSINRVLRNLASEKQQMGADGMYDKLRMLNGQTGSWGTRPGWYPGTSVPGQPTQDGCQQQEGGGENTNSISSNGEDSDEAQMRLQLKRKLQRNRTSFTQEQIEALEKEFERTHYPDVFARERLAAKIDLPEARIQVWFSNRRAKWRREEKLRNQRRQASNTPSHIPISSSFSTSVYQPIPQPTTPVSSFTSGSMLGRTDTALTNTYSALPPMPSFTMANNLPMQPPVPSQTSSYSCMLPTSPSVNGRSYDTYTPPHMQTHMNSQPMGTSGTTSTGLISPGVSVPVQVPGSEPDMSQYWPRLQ
Sequence of Heat shock factor protein 1 (Homo sapiens) (Q00613 whole entry, looked up): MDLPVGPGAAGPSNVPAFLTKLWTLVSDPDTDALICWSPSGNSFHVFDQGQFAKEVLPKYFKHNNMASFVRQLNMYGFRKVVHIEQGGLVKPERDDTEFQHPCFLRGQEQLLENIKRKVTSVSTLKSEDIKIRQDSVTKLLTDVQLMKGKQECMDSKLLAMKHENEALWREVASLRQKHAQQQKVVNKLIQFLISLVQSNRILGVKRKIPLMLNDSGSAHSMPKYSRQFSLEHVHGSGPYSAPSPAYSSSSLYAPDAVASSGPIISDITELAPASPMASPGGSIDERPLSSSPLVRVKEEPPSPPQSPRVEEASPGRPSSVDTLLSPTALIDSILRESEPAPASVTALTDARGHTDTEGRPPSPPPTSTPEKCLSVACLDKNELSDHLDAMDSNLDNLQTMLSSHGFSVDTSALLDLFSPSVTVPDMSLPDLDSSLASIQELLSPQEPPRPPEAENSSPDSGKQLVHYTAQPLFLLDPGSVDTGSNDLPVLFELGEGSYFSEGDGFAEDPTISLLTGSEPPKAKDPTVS
Sequence of Hepatocyte nuclear factor 6 (Homo sapiens) (Q9UBC0 whole entry, looked up, the tested form may be a part): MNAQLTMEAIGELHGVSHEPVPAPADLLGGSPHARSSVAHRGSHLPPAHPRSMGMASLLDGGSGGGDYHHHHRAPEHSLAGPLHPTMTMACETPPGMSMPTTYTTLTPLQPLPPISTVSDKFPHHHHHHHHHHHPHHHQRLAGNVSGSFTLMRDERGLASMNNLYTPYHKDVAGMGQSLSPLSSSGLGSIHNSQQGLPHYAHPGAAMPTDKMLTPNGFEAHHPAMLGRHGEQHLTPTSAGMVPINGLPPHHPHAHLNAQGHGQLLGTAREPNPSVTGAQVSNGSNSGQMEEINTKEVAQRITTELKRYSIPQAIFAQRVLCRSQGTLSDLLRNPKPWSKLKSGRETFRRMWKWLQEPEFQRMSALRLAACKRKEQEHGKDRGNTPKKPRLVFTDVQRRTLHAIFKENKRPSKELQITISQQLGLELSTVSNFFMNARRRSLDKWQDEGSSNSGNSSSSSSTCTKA
Sequence of Hypoxia-inducible factor 1-alpha (Homo sapiens) (Q16665 whole entry, looked up): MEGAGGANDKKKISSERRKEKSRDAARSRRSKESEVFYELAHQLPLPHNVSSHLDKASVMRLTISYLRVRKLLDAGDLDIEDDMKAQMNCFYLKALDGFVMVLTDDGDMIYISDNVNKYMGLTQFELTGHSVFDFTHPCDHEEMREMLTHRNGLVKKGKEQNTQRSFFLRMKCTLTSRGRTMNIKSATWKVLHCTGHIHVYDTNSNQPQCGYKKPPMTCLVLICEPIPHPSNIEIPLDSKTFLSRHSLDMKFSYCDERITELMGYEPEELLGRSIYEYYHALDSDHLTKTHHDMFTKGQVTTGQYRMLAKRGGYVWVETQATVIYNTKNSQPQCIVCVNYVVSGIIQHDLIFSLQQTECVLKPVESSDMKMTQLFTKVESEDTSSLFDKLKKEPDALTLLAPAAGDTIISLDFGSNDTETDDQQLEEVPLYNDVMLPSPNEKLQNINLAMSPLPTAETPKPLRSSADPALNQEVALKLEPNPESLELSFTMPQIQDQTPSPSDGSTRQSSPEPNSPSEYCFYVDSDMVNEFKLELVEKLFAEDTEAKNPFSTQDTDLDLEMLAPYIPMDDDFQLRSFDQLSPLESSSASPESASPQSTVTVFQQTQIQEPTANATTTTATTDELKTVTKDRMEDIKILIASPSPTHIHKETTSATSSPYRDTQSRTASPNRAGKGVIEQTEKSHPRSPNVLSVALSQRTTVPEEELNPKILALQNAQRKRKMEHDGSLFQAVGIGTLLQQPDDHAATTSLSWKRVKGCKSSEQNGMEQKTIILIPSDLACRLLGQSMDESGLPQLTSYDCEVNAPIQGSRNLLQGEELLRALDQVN
Sequence of Transcription factor Sp1 (Homo sapiens) (P08047 whole entry, looked up): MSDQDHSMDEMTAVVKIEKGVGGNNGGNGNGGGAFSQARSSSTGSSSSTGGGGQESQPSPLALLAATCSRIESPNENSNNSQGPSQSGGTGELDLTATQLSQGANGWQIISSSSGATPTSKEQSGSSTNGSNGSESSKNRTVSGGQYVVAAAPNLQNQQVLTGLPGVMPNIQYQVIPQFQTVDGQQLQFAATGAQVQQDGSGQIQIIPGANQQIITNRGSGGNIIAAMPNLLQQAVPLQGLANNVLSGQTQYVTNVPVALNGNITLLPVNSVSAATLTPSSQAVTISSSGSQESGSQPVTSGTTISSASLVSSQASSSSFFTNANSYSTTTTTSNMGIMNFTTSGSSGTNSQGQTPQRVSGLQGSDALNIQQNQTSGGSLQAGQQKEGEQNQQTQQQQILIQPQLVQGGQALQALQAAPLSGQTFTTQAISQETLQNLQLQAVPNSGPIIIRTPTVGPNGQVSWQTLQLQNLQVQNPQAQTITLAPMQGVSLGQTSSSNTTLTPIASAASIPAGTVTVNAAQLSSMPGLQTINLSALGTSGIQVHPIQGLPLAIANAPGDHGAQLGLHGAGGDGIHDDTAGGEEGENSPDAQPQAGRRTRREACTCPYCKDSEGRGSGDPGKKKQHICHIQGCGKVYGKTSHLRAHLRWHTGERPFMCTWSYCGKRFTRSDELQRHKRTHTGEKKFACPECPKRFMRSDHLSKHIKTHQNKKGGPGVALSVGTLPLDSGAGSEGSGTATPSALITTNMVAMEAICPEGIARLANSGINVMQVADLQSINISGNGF
Sequence of Signal transducer and activator of transcription 3 (Homo sapiens) (P40763 whole entry, looked up): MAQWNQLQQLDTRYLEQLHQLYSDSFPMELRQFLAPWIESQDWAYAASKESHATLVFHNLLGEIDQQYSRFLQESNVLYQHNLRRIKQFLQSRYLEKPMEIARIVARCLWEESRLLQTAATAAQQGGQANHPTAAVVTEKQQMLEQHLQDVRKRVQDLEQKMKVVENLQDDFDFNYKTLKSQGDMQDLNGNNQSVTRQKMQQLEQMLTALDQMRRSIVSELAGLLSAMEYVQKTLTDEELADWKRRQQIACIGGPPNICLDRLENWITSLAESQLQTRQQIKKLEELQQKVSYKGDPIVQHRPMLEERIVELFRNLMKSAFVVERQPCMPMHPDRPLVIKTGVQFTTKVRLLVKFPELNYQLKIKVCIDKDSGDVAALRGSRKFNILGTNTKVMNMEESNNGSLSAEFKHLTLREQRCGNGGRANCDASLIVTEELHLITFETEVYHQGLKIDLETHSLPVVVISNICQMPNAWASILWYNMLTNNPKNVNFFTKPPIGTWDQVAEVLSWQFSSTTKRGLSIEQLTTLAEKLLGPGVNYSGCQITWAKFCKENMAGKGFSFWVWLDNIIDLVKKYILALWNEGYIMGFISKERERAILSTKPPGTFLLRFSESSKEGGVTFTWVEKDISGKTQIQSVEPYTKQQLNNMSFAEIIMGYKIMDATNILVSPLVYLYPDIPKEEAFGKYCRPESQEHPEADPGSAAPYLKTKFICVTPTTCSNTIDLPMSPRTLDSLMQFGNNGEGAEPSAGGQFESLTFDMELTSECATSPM

Nc1ccc(Cc2ccc(N)cc2)cc1
not listed: [19] | [20]
inactive: all other assays above

CCCCCCCCOC(=O)c1ccc(C(=O)OCCCCCCCC)c(C(=O)OCCCCCCCC)c1
active: [5] 23.7 µM
not listed: [13] | [20]
inactive: all other assays above

Nc1ccc(Cl)cc1N
active: [5] 27.6 µM | [8] 22.9 µM | [10] 27.4 µM | [11] 26.1 µM | [13] 27.7 µM | [19] 26.8 µM | [17] 9.74 µM
not listed: [3] | [12]
inactive: all other assays above

CCOC(=O)[C@]1(c2ccccc2)Oc2ccccc2[C@@H]1N
inactive: [1] | [16]
active: [2] 52.6 µM | [4] 52.7 µM | [5] 1.78 µM | [6] 43.3 µM | [7] 61.8 µM | [8] 33 µM | [9] 9.64 µM | [10] 37.6 µM | [11] 9.53 µM | [13] 33 µM | [19] 50.3 µM | [14] 49.6 µM | [15] 12.3 µM | [17] 33 µM

Nc1ccc(N=Nc2ccccc2)cc1
active: [3] 57.2 µM | [5] 58.1 µM | [8] 67 µM | [9] 67.3 µM | [10] 47.4 µM | [11] 57.7 µM | [13] 40.7 µM | [17] 52.2 µM | [18] 27.4 µM
not listed: [12] | [20]
inactive: all other assays above

Nc1ccc([N+](=O)[O-])cc1
not listed: [3] | [12] | [18]
inactive: all other assays above

CN(C)c1ccccc1
not listed: [9] | [12] | [13] | [18]
inactive: all other assays above

CCCCCCCCn1sccc1=O
active: [6] 21 µM | [7] 16.7 µM | [8] 16.7 µM | [10] 19.1 µM | [11] 18.5 µM | [19] 18.4 µM | [14] 17 µM | [15] 14.8 µM | [18] 15.6 µM
inactive: [1] | [2] | [4] | [20] | [5] | [13] | [16] | [17]

COP(=S)(OC)SCN1C(=O)c2ccccc2C1=O
active: [11] 26.8 µM
not listed: [9] | [12] | [13] | [18] | [20]
inactive: all other assays above

CC(C)COC(=O)c1ccccc1C(=O)OCC(C)C
active: [8] 109 µM | [10] 100 µM | [11] 26.1 µM | [13] 44.3 µM | [17] 56.4 µM
not listed: [3] | [9] | [12] | [18] | [19]
inactive: all other assays above

CN(C)C(=O)Nc1ccc(Cl)cc1
inactive: all assays above

O=C1CCCO1
not listed: [3] | [12] | [18] | [19] | [20]
inactive: all other assays above

Clc1ccc(C(c2ccc(Cl)cc2)C(Cl)Cl)cc1
active: [1] 21.2 µM | [3] 49.4 µM | [7] 51.7 µM | [8] 50.6 µM | [9] 56.8 µM | [10] 62.7 µM | [11] 8.73 µM | [14] 59.8 µM | [15] 56.4 µM
not listed: [19] | [20]
inactive: all other assays above
